# From PubChem BioAssay AID1159580 (chemical genetic matrix, 2015)
# In all, about 5,500 compounds went through this assay and about 2,000 (36%) were called active. Another 18% or so got no clear call; they are omitted. The list shows a part of the results. A number with no mark means an inactive call. Rule as the data show it: active = normalized growth mostly below about 0.91 (no sharp cut-off); inconclusive = no clear call, values can overlap the other calls; inactive = mostly above about 0.92.
# Assay: chemical genetic growth profiling, strain panel (AID 1159580);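 also: tested at 20 µM; growth read once vehicle control cultures reached saturation at 30 °C; 1 = growth at the plate median or of vehicle wells; lower values mean less growth of the strain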
# Details: growth OD
compound,measurement,setting,value
C=C1c2c(Cl)ccc(O)c2C(O)=C2C(=O)[C@]3(O)C(O)=C(C(N)=O)C(=O)[C@@H](N(C)C)[C@@H]3[C@@H](O)[C@H]12,normalized growth,"S. cerevisiae deletion strains, locus YJR075W, strain HOC1, active compounds read low",0.96
same,normalized growth,"S. cerevisiae deletion strains, locus YKL009W, strain mrt4, active compounds read low",1
same,normalized growth,"S. cerevisiae deletion strains, locus YKL068W, active compounds read low",0.989
same,normalized growth,"S. cerevisiae deletion strains, locus YKL085W, strain MDH1 (second series), active compounds read low",0.971
same,normalized growth,"S. cerevisiae deletion strains, locus YKL085W, strain MDH1, active compounds read low",0.971
same,normalized growth,"S. cerevisiae deletion strains, locus YKL160W, strain elf1, active compounds read low",0.999
same,normalized growth,"S. cerevisiae deletion strains, locus YKL190W, strain CNB1, active compounds read low",0.979
same,normalized growth,"S. cerevisiae deletion strains, locus YKR001C, strain vps1, active compounds read low",0.917
same,normalized growth,"S. cerevisiae deletion strains, locus YKR026C, strain gcn3, active compounds read low",0.983
same,normalized growth,"S. cerevisiae deletion strains, locus YKR091W, strain srl3, active compounds read low",0.973
same,normalized growth,"S. cerevisiae deletion strains, locus YLL001W, strain dnm1, active compounds read low",1.01
same,normalized growth,"S. cerevisiae deletion strains, locus YLL026W, active compounds read low",0.996
same,normalized growth,"S. cerevisiae deletion strains, locus YLL041C, strain sdh2, active compounds read low",0.985
same,normalized growth,"S. cerevisiae deletion strains, locus YLR027C, strain aat2, active compounds read low",1
same,normalized growth,"S. cerevisiae deletion strains, locus YLR039C, strain RIC1, active compounds read low",0.968
same,normalized growth,"S. cerevisiae deletion strains, locus YLR058C, strain SHM2, active compounds read low",0.937
same,normalized growth,"S. cerevisiae deletion strains, locus YLR102C, strain apc9, active compounds read low",0.986
same,normalized growth,"S. cerevisiae deletion strains, locus YLR113W, strain HOG1, active compounds read low",1.01
same,normalized growth,"S. cerevisiae deletion strains, locus YLR221C, strain rsa3, active compounds read low",0.935
same,normalized growth,"S. cerevisiae deletion strains, locus YLR258W, strain gsy2, active compounds read low",0.948
same,normalized growth,"S. cerevisiae deletion strains, locus YLR262C, strain YPT6 (second series), active compounds read low",0.974
same,normalized growth,"S. cerevisiae deletion strains, locus YLR262C, strain YPT6, active compounds read low",0.997
same,normalized growth,"S. cerevisiae deletion strains, locus YLR268W, strain sec22, active compounds read low",0.866 (active)
same,normalized growth,"S. cerevisiae deletion strains, locus YLR320W, strain mms22, active compounds read low",0.926
same,normalized growth,"S. cerevisiae deletion strains, locus YLR330W, strain CHS5, active compounds read low",0.981
same,normalized growth,"S. cerevisiae deletion strains, locus YLR342W, strain FKS1 (second series), active compounds read low",0.875
same,normalized growth,"S. cerevisiae deletion strains, locus YLR342W, strain FKS1, active compounds read low",0.965
same,normalized growth,"S. cerevisiae deletion strains, locus YLR357W, strain rsc2, active compounds read low",0.895
same,normalized growth,"S. cerevisiae deletion strains, locus YLR370C, strain arc18, active compounds read low",0.988
same,normalized growth,"S. cerevisiae deletion strains, locus YLR371W, strain rom2, active compounds read low",0.987
same,normalized growth,"S. cerevisiae deletion strains, locus YLR384C, strain iki3, active compounds read low",0.988
same,normalized growth,"S. cerevisiae deletion strains, locus YLR418C, strain cdc73, active compounds read low",0.899
same,normalized growth,"S. cerevisiae deletion strains, locus YML016C, strain PPZ1, active compounds read low",0.968
same,normalized growth,"S. cerevisiae deletion strains, locus YML032C, strain rad52, active compounds read low",0.937
same,normalized growth,"S. cerevisiae deletion strains, locus YML120C, strain ndi1, active compounds read low",0.993
same,normalized growth,"S. cerevisiae deletion strains, locus YML124C, strain tub3, active compounds read low",0.977
same,normalized growth,"S. cerevisiae deletion strains, locus YMR058W, strain fet3, active compounds read low",0.841 (active)
same,normalized growth,"S. cerevisiae deletion strains, locus YMR078C, strain ctf18, active compounds read low",0.983
same,normalized growth,"S. cerevisiae deletion strains, locus YMR125W, strain sto1, active compounds read low",0.954
same,normalized growth,"S. cerevisiae deletion strains, locus YMR129W, active compounds read low",0.981
same,normalized growth,"S. cerevisiae deletion strains, locus YMR205C, strain PFK2, active compounds read low",0.998
same,normalized growth,"S. cerevisiae deletion strains, locus YMR223W, strain ubp8, active compounds read low",0.969
same,normalized growth,"S. cerevisiae deletion strains, locus YMR231W, strain pep5, active compounds read low",0.987
same,normalized growth,"S. cerevisiae deletion strains, locus YMR263W, strain SAP30, active compounds read low",0.957
same,normalized growth,"S. cerevisiae deletion strains, locus YMR307W, strain GAS1, active compounds read low",0.887
same,normalized growth,"S. cerevisiae deletion strains, locus YNL067W, strain RPL9B, active compounds read low",0.93
same,normalized growth,"S. cerevisiae deletion strains, locus YNL071W, strain lat1, active compounds read low",0.96
same,normalized growth,"S. cerevisiae deletion strains, locus YNL128W, strain TEP1, active compounds read low",0.936
same,normalized growth,"S. cerevisiae deletion strains, locus YNL153C, strain GIM3, active compounds read low",0.897
same,normalized growth,"S. cerevisiae deletion strains, locus YNL183C, strain NPR1, active compounds read low",0.947
same,normalized growth,"S. cerevisiae deletion strains, locus YNL209W, strain ssb2, active compounds read low",0.924 (active)
same,normalized growth,"S. cerevisiae deletion strains, locus YNL233W, strain BNI4, active compounds read low",0.919
same,normalized growth,"S. cerevisiae deletion strains, locus YNL248C, strain rpa49, active compounds read low",0.921
same,normalized growth,"S. cerevisiae deletion strains, locus YNL250W, strain rad50, active compounds read low",0.96
same,normalized growth,"S. cerevisiae deletion strains, locus YNL271C, strain bni1, active compounds read low",0.961
same,normalized growth,"S. cerevisiae deletion strains, locus YNL298W, strain CLA4, active compounds read low",1
same,normalized growth,"S. cerevisiae deletion strains, locus YNL307C, strain MCK1, active compounds read low",0.965
same,normalized growth,"S. cerevisiae deletion strains, locus YNL322C, strain KRE1 (second series), active compounds read low",0.958
same,normalized growth,"S. cerevisiae deletion strains, locus YNL322C, strain KRE1, active compounds read low",0.985
same,normalized growth,"S. cerevisiae deletion strains, locus YNR049C, strain mso1, active compounds read low",0.971
same,normalized growth,"S. cerevisiae deletion strains, locus YNR052C, strain pop2, active compounds read low",0.99
same,normalized growth,"S. cerevisiae deletion strains, locus YOL006C, strain TOP1, active compounds read low",0.839
same,normalized growth,"S. cerevisiae deletion strains, locus YOL012C, strain htz1",0.807
same,normalized growth,"S. cerevisiae deletion strains, locus YOL147C, strain pex11, active compounds read low",0.975
same,normalized growth,"S. cerevisiae deletion strains, locus YOR001W, strain rrp6, active compounds read low",0.997
same,normalized growth,"S. cerevisiae deletion strains, locus YOR061W, strain CKA2, active compounds read low",0.973
same,normalized growth,"S. cerevisiae deletion strains, locus YOR069W, strain VPS5, active compounds read low",0.974
same,normalized growth,"S. cerevisiae deletion strains, locus YOR070C, strain gyp1, active compounds read low",0.951
same,normalized growth,"S. cerevisiae deletion strains, locus YOR080W, strain dia2, active compounds read low",0.988
same,normalized growth,"S. cerevisiae deletion strains, locus YOR083W, strain WHI5, active compounds read low",0.96
same,normalized growth,"S. cerevisiae deletion strains, locus YOR106W, strain vam3, active compounds read low",0.974
same,normalized growth,"S. cerevisiae deletion strains, locus YOR136W, strain idh2, active compounds read low",0.997
same,normalized growth,"S. cerevisiae deletion strains, locus YOR144C, strain elg1, active compounds read low",0.984
same,normalized growth,"S. cerevisiae deletion strains, locus YOR184W, strain ser1, active compounds read low",0.978
same,normalized growth,"S. cerevisiae deletion strains, locus YOR231W, strain MKK1, active compounds read low",0.972
same,normalized growth,"S. cerevisiae deletion strains, locus YOR265W, strain rbl2, active compounds read low",0.974
same,normalized growth,"S. cerevisiae deletion strains, locus YOR270C, strain vph1, active compounds read low",0.97
same,normalized growth,"S. cerevisiae deletion strains, locus YOR290C, strain snf2, active compounds read low",0.916
same,normalized growth,"S. cerevisiae deletion strains, locus YOR316C, strain cot1, active compounds read low",0.992
same,normalized growth,"S. cerevisiae deletion strains, locus YPL051W, strain arl3, active compounds read low",0.973
same,normalized growth,"S. cerevisiae deletion strains, locus YPL055C, strain LGE1, active compounds read low",0.94
same,normalized growth,"S. cerevisiae deletion strains, locus YPL078C, strain atp4, active compounds read low",1.02
same,normalized growth,"S. cerevisiae deletion strains, locus YPL106C, strain sse1, active compounds read low",0.898
same,normalized growth,"S. cerevisiae deletion strains, locus YPL240C, strain hsp82, active compounds read low",1
same,normalized growth,"S. cerevisiae deletion strains, locus YPL241C, strain CIN2, active compounds read low",0.978
same,normalized growth,"S. cerevisiae deletion strains, locus YPL256C, strain CLN2, active compounds read low",1.01
same,normalized growth,"S. cerevisiae deletion strains, locus YPR119W, strain clb2, active compounds read low",0.985
same,normalized growth,"S. cerevisiae deletion strains, locus YPR141C, strain kar3, active compounds read low",0.979
same,normalized growth,"S. cerevisiae deletion strains, locus YPR163C, strain tif3, active compounds read low",0.958
same,normalized growth,"S. cerevisiae deletion strains, locus YPR167C, strain met16, active compounds read low",0.977
same,normalized growth,"S. cerevisiae deletion strains, strain wtn01, active compounds read low",0.934
same,normalized growth,"S. cerevisiae strains, strain wild type, active compounds read low",0.95
